This passage reports growth results from PubChem BioAssay (NCI).

Compounds without any hit were thinned out: in the full panel of roughly 83,000, 20% have a hit.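 The endpoint reported here, percent growth, reads 100 for growth as untreated, 0 for no net growth and -100 for all cells dead.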 Activity calls are given as the source filed them. The calls were made as follows: active = growth percent below 10; inactive = the rest.

The test system of the assay is CCRF-CEM leukemia. The assay can be described thus: NCI-60 one-dose screen, 48 h (100 = growth as untreated, 0 = no growth, -100 = all killed). Particulars: 10 µM unless noted.
For `Cc1cc(Br)ccc1-n1cc(C#N)c(N)c1C(=O)c1ccc(Br)cc1`, the growth was 96.6% (inactive).
`CCCCCCN1C=C/C(=C\C(=O)n2ccc3ccccc32)c2ccccc21`: the growth was 54.8% (inactive).
In the case of `Cc1ccc(CSC2=C(Cl)CN(c3ccc(Cl)cc3)C2=O)cc1` it was 106% (inactive); in that of `Clc1ccc(CSc2nnc(-c3ccc(Cl)cc3)n2-c2ccccc2)cc1`, 97.4% (inactive); in that of `NS(=O)(=O)c1ccc(CCn2c(-c3ccc(C(=O)O)cc3)nc(-c3ccccc3)c2-c2ccccc2)cc1`, 104% (inactive).
The same measure for `CC(=C(c1ccc(OCCCN(C)C)cc1)c1ccc(OCCCN(C)C)cc1)c1ccc(Cl)cc1`: 66.8% (inactive); for `CC[C@]12CC(C(=O)OC)=C3Nc4ccccc4[C@@]34CCN(C14)[C@@H]1c3cc4c(cc3O[C@@H]1[C@H]2O)NC1=C(C(=O)OC)C[C@@]2(CC)C3N(CC[C@@]143)C[C@H]1O[C@H]12` (some centres not stated): 12.6% (inactive).
As to `Cc1ccc(-c2csc(N/N=C/c3cccs3)n2)cc1`, the growth was 91.9% (inactive).
In the case of `CN1CCC[C@]2(C)[C@H]3CC[C@@H]4[C@@H]5[C@H]6OC[C@@]5(CCC6(C)C)CC[C@@]4(C)[C@]3(C)CC[C@H]2C1(C)C` it was 66.4% (inactive); in that of `O=S(=O)(Oc1ccc(-c2cn3ccoc3n2)cc1)c1cccc(C(F)(F)F)c1`, 106% (inactive); in that of `CC(Nc1c(C#N)cnc2ccc(-c3cncc(-c4n[nH]c(=O)o4)c3)cc12)c1ccccc1` (configuration not stated), 19.6% (inactive).
With `C#CCN(C)CCCOc1ccc(NC(=O)CCCCCCCCC(=O)NO)cc1Cl`, the growth is 30.5% (inactive).
